Data reported in PubChem BioAssay (NCI).
This is part of a sample that, as a whole, favours compounds with a hit. Of some 83,000 tested, about 20% had one in any assay.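 Each cell line was grown in a 96-well plate and treated with one concentration of compound for 48 hours. Values below 10 were considered active.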 The source made the active and inactive calls.

Legend:
Assay in all cases: NCI-60 one-dose screen, 48 h (100 = growth as untreated, 0 = no growth, -100 = all killed)
Settings in all cases: 10 µM unless noted
[1] = system: HT29 colon
[2] = system: SNB-75 CNS
[3] = system: SNB-19 CNS
[4] = system: U251 CNS
[5] = system: PC-3 prostate
[6] = system: UACC-62 melanoma
[7] = system: SK-MEL-28 melanoma
[8] = system: SK-MEL-2 melanoma
[9] = system: EKVX NSCLC
[10] = system: SN12C renal
[11] = system: UO-31 renal
[12] = system: TK-10 renal
[13] = system: CAKI-1 renal
[14] = system: A498 renal
[15] = system: CCRF-CEM leukemia
[16] = system: MOLT-4 leukemia
[17] = system: SR leukemia
[18] = system: ACHN renal

Measured: growth

CCOC(=O)c1sc(N)c(C(=O)OCC)c1C
inactive: [1] 43.4% | [2] 36% | [3] 71.7% | [4] 44.2% | [5] 54.4% | [6] 57.7% | [7] 78.8% | [8] 75.2% | [9] 25.9% | [10] 54.9% | [11] 31.3% | [12] 41.1% | [13] 39.1% | [14] 13.4% | [15] 42% | [16] 26.5% | [17] 47.2%

Cc1ccc2c(n1)C(=O)C(Cl)=C(Nc1cccc(C(C)C)c1)C2=O
inactive: [1] 97% | [2] 68.6% | [3] 71.7% | [4] 60.3% | [5] 57.9% | [6] 87.1% | [7] 63.1% | [8] 47.2% | [9] 65% | [10] 31.9% | [11] 50.3% | [12] 119% | [18] 50.1% | [13] 75.3% | [14] 71.4% | [15] 14.8% | [16] 35.4% | [17] 24%

O=C(N/N=C/c1ccc[nH]1)c1[nH]c2ccc(Br)cc2c1-c1ccccc1
inactive: [2] 27.3% | [3] 30.6% | [4] 21.8% | [5] 15.2% | [6] 13.4% | [7] 61.2% | [8] 31.9% | [10] 28.7% | [11] 12.3% | [12] 44.5% | [18] 12.2% | [13] 21.2%
active: [1] 6.16% | [15] 5.27% | [16] 5.94% | [17] 1.89%

COc1ccc(NC2=C(Cl)C(=O)C(C)=C(C)C2=O)cc1OC
inactive: [1] 101% | [2] 126% | [3] 84.7% | [4] 77.7% | [5] 67.9% | [6] 81.2% | [7] 108% | [8] 83.7% | [9] 74.3% | [10] 88.9% | [11] 90.3% | [12] 170% | [18] 91.4% | [13] 89.4% | [14] 93.2% | [15] 15.3% | [16] 40.1% | [17] 84.5%

C#Cc1nc(C2=C(C)C(=O)/C(=N/OC(C)=O)C2)cs1
inactive: [1] 115% | [3] 96.2% | [4] 98.1% | [5] 94.3% | [6] 80.3% | [7] 107% | [8] 96.9% | [9] 97.5% | [10] 99% | [12] 151% | [18] 26.3% | [13] 58.5% | [15] 80.8% | [16] 87.7% | [17] 13.4%
active: [2] -46.3% | [11] -92.1%

CC1=C(C)C(=O)C(Nc2ccccc2)=C(Cl)C1=O
inactive: [1] 99.1% | [2] 65.4% | [3] 88.8% | [4] 84.3% | [5] 73.9% | [6] 90.3% | [7] 106% | [9] 55.2% | [10] 91.1% | [11] 98.8% | [12] 128% | [18] 100% | [13] 96.1% | [14] 91.2% | [16] 12.7% | [17] 62.9%
active: [15] 5.28%

C/C(=N/NC(N)=S)c1ccc(Nc2nc(SCC(C)C)nc(-c3ccc(F)cc3)c2C#N)cc1
inactive: [1] 15% | [2] 80.6% | [3] 15.4% | [8] 11.1% | [10] 12.7% | [18] 12.5% | [14] 15.9% | [15] 51.7% | [16] 44.4% | [17] 42.8%
active: [4] -39.6% | [5] -14.5% | [6] -18.4% | [7] -9.66% | [11] 0.28% | [12] 8.09% | [13] -9.45%

CN1CCN(Cc2ccc(NC(=O)c3cncc(C#Cc4cnc5[nH]ncc5c4)c3)cc2C(F)(F)F)CC1
active: [6] 1.56% | [7] 1.4% | [11] 2.97% | [13] -13.2% | [14] -5.79%
inactive: [1] 22.7% | [2] 64% | [3] 59.3% | [4] 31.3% | [5] 42.3% | [9] 55.4% | [10] 14.4% | [12] 49.7% | [15] 20.1% | [16] 16.9% | [17] 10.6%

CCCC(=O)NC(c1ccc(N(CC)CC)cc1)c1cc(C)c2cccnc2c1O (centres undefined)
active: [6] 8.31% | [11] 3.42% | [15] 6.15% | [16] 8.44% | [17] 5.57%
inactive: [1] 36.4% | [2] 60.4% | [3] 25.1% | [4] 25.6% | [5] 39.3% | [7] 29.6% | [8] 23% | [10] 26.6% | [12] 31.6% | [18] 10.7% | [13] 18.7%

CC(C)Sc1nc(Nc2ccc(S(N)(=O)=O)cc2)c(C#N)c(-c2ccc(F)cc2)n1
active: [17] -36.9%
inactive: [5] 40.9% | [6] 46.5% | [7] 78% | [8] 92.5% | [9] 50.9% | [15] 36.6% | [16] 49.9%

C=C1CC[C@H]2[C@@](C)(CCC3OC(c4ccc(OCc5cn(C6CC(OC(C)=O)C(OC(C)=O)C(COC(C)=O)O6)nn5)cc4)OC[C@]32C)[C@@H]1/C=C/C1=CCOC1=O (some centres undefined)
inactive: [1] 84.1% | [2] 94.8% | [3] 88.3% | [4] 92.9% | [5] 62% | [6] 70.5% | [7] 100% | [8] 100% | [9] 52.3% | [10] 67.5% | [11] 57.7% | [12] 119% | [13] 77% | [15] 65.7% | [16] 62.1% | [17] 51%

CCOc1ccc2nc(NC(=O)c3ccc(C(F)(F)F)cc3)sc2c1
inactive: [1] 97.9% | [2] 102% | [3] 101% | [4] 100% | [5] 108% | [6] 99.1% | [7] 105% | [9] 102% | [10] 101% | [11] 104% | [12] 95.4% | [18] 110% | [13] 98.1% | [14] 95.7% | [15] 92.1% | [16] 103% | [17] 89.5%

Cc1cc(C(=O)Nc2sc3c(c2C(N)=O)CCC(=O)C3)ccc1OCCN1CCCCC1
inactive: [1] 96.2% | [2] 95.2% | [3] 102% | [4] 96.8% | [5] 88.6% | [6] 100% | [7] 115% | [8] 106% | [9] 107% | [10] 92.5% | [11] 94.8% | [12] 148% | [18] 91.1% | [13] 98.3% | [14] 120% | [15] 77.1% | [16] 51.9% | [17] 81.6%

CC(=O)Oc1ccccc1C(=O)Nc1ccc(C(=O)/C=C/c2cccs2)cc1
inactive: [1] 110% | [2] 113% | [3] 101% | [4] 99.4% | [5] 103% | [6] 98.3% | [7] 106% | [8] 122% | [9] 103% | [10] 104% | [11] 105% | [18] 112% | [13] 96.2% | [14] 80.7% | [15] 99.7% | [16] 104% | [17] 93.9%

CCOC(=O)c1c(NC(=O)c2cccc(C(F)(F)F)c2)sc2cc(O)ccc12
inactive: [1] 105% | [2] 73.4% | [3] 96% | [4] 98.9% | [5] 94.8% | [6] 97.9% | [7] 108% | [8] 100% | [10] 89.4% | [11] 60.1% | [12] 183% | [13] 96.7% | [14] 77.1% | [15] 63.5% | [16] 81.6% | [17] 101%
